From the supplement of paper PMC4022240
± gives the standard deviation.

Key:
Experiment in all cases: peptide microarray binding signal (635 nm), min-max normalized on array (fraction of array maximum); higher = stronger binding
Details in all cases: peptide region: H3 1-13
[1] = molecular target: T1, HaloTag-ATRX ADD domain (163-292)
T1 chain: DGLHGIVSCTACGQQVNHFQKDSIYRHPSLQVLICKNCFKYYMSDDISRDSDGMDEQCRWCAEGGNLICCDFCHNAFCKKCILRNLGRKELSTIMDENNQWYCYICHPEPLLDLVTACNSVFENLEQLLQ
Method: (§1)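 Histone 13-mer peptides were synthesized as cellulose conjugates with a C-terminal 20-atom PEG linker and printed in triplicate on nitrocellulose. The sequence given is the unmodified backbone; PTMs (Kme1/2/3, Kac, Sph/Tph, Rme/Rme2a/Rme2s, Rcit) are listed in the label and the 'peptide modifications' condition. Slides were probed at 4 °C for 1 h with biotin-labelled (HQ)5-HaloTag reader fusions (ATRX-ADD, ING2-PHD) then streptavidin-Alexa647, or with rabbit histone antibodies then anti-rabbit Alexa647. The mean 635 nm signal of the triplicate spots was scaled 0-1 between the lowest and highest values on each array.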

[2] = molecular target: HaloTag-ING2 PHD (mouse Ing2 200-280)
Method: as §1

[3] = molecular target: anti-H3K4me3 antibody ab8580
Method: as §1

[4] = molecular target: anti-H3K9me3 antibody ab8898
Method: as §1

[5] = peptide modifications: H3R2me2s H3T6ph, binder concentration: 1:2,000 dilution
[6] = peptide modifications: H3R2me2s H3T6ph, binder concentration: 1:10,000 dilution
[7] = peptide modifications: H3R8me1 H3K9me1, binder concentration: 1:2,000 dilution
[8] = peptide modifications: H3R8me1 H3K9me1, binder concentration: 1:10,000 dilution
[9] = peptide modifications: H3R2me2s H3K9me1, binder concentration: 1:2,000 dilution
[10] = peptide modifications: H3R2me2s H3K9me1, binder concentration: 1:10,000 dilution
[11] = peptide modifications: H3R8me1 H3K9me3, binder concentration: 1:2,000 dilution
[12] = peptide modifications: H3R8me1 H3K9me3, binder concentration: 1:10,000 dilution
[13] = peptide modifications: H3R8me2a H3K9me2, binder concentration: 1:2,000 dilution
[14] = peptide modifications: H3R8me2a H3K9me2, binder concentration: 1:10,000 dilution
[15] = peptide modifications: H3R2me2s H3K9me3, binder concentration: 1:2,000 dilution
[16] = peptide modifications: H3R2me2s H3K9me3, binder concentration: 1:10,000 dilution
[17] = peptide modifications: H3R8me1, binder concentration: 1:2,000 dilution
[18] = peptide modifications: H3R8me1, binder concentration: 1:10,000 dilution
[19] = peptide modifications: H3R8me1 H3K9ac, binder concentration: 1:2,000 dilution
[20] = peptide modifications: H3R8me1 H3K9ac, binder concentration: 1:10,000 dilution
[21] = peptide modifications: H3R2me2s H3K9ac, binder concentration: 1:2,000 dilution
[22] = peptide modifications: H3R2me2s H3K9ac, binder concentration: 1:10,000 dilution
[23] = peptide modifications: H3R8cit H3K9me3, binder concentration: 1:2,000 dilution
[24] = peptide modifications: H3R8cit H3K9me3, binder concentration: 1:10,000 dilution

ARTKQTARKSTGG [H3 1-13 A Rme2s T K Q Tph A R K S T G G]
peptide microarray binding signal ([1]; peptide modifications: H3R2me2s H3T6ph, binder concentration: 50 nM): 0.00476 ± 0.00012 | peptide microarray binding signal ([1]; peptide modifications: H3R2me2s H3T6ph, binder concentration: 500 nM): 0.0109 ± 0.00039 | peptide microarray binding signal ([2]; peptide modifications: H3R2me2s H3T6ph, binder concentration: 10 nM): 0.002745 ± 2.7e-05 | peptide microarray binding signal ([2]; peptide modifications: H3R2me2s H3T6ph, binder concentration: 100 nM): 0.0193 ± 0.0028 | peptide microarray binding signal [3, 5]: 0.000774 ± 1.9e-05 | peptide microarray binding signal [3, 6]: 0.00097 ± 2e-05 | peptide microarray binding signal [4, 5]: 0.000876 ± 2.6e-05 | peptide microarray binding signal [4, 6]: 0.000461

ARTKQTARKSTGG [H3 1-13 A R T K Q T A Rme Kme S T G G]
peptide microarray binding signal ([1]; peptide modifications: H3R8me1 H3K9me1, binder concentration: 50 nM): 0.0189 ± 0.0012 | peptide microarray binding signal ([1]; peptide modifications: H3R8me1 H3K9me1, binder concentration: 500 nM): 0.0502 ± 0.0023 | peptide microarray binding signal ([2]; peptide modifications: H3R8me1 H3K9me1, binder concentration: 10 nM): 0.0183 ± 0.0025 | peptide microarray binding signal ([2]; peptide modifications: H3R8me1 H3K9me1, binder concentration: 100 nM): 0.0398 ± 0.0084 | peptide microarray binding signal [3, 7]: 0.00206 ± 9e-05 | peptide microarray binding signal [3, 8]: 0.00108 ± 5e-05 | peptide microarray binding signal [4, 7]: 0.00319 ± 0.00084 | peptide microarray binding signal [4, 8]: 0.00202 ± 3.2e-05

ARTKQTARKSTGG [H3 1-13 A Rme2s T K Q T A R Kme S T G G]
peptide microarray binding signal ([1]; peptide modifications: H3R2me2s H3K9me1, binder concentration: 50 nM): 0.0197 ± 0.00077 | peptide microarray binding signal ([1]; peptide modifications: H3R2me2s H3K9me1, binder concentration: 500 nM): 0.03 ± 0.0016 | peptide microarray binding signal ([2]; peptide modifications: H3R2me2s H3K9me1, binder concentration: 10 nM): 0.0236 ± 0.0023 | peptide microarray binding signal ([2]; peptide modifications: H3R2me2s H3K9me1, binder concentration: 100 nM): 0.0288 ± 0.00047 | peptide microarray binding signal [3, 9]: 0.0193 ± 0.003 | peptide microarray binding signal [3, 10]: 0.0216 ± 0.0013 | peptide microarray binding signal [4, 9]: 0.0154 ± 0.00086 | peptide microarray binding signal [4, 10]: 0.0152 ± 0.0011

ARTKQTARKSTGG [H3 1-13 A R T K Q T A Rme Kme3 S T G G]
peptide microarray binding signal ([1]; peptide modifications: H3R8me1 H3K9me3, binder concentration: 50 nM): 0.398 ± 0.0051 | peptide microarray binding signal ([1]; peptide modifications: H3R8me1 H3K9me3, binder concentration: 500 nM): 0.396 ± 0.0076 | peptide microarray binding signal ([2]; peptide modifications: H3R8me1 H3K9me3, binder concentration: 10 nM): 0.0338 ± 0.011 | peptide microarray binding signal ([2]; peptide modifications: H3R8me1 H3K9me3, binder concentration: 100 nM): 0.0759 ± 0.034 | peptide microarray binding signal [3, 11]: 0.0426 ± 0.012 | peptide microarray binding signal [3, 12]: 0.0253 ± 0.013 | peptide microarray binding signal [4, 11]: 0.258 ± 0.015 | peptide microarray binding signal [4, 12]: 0.171 ± 0.017

ARTKQTARKSTGG [H3 1-13 A R T K Q T A Rme2a Kme2 S T G G]
peptide microarray binding signal ([1]; peptide modifications: H3R8me2a H3K9me2, binder concentration: 50 nM): 0.0425 ± 0.0031 | peptide microarray binding signal ([1]; peptide modifications: H3R8me2a H3K9me2, binder concentration: 500 nM): 0.0913 ± 0.0063 | peptide microarray binding signal ([2]; peptide modifications: H3R8me2a H3K9me2, binder concentration: 10 nM): 0.044 ± 0.0014 | peptide microarray binding signal ([2]; peptide modifications: H3R8me2a H3K9me2, binder concentration: 100 nM): 0.06 ± 0.0041 | peptide microarray binding signal [3, 13]: 0.00357 ± 0.00013 | peptide microarray binding signal [3, 14]: 0.00314 ± 4.6e-05 | peptide microarray binding signal [4, 13]: 0.00355 ± 0.00032 | peptide microarray binding signal [4, 14]: 0.00334 ± 0.00031

ARTKQTARKSTGG [H3 1-13 A Rme2s T K Q T A R Kme3 S T G G]
peptide microarray binding signal ([1]; peptide modifications: H3R2me2s H3K9me3, binder concentration: 50 nM): 0.172 ± 0.02 | peptide microarray binding signal ([1]; peptide modifications: H3R2me2s H3K9me3, binder concentration: 500 nM): 0.303 ± 0.03 | peptide microarray binding signal ([2]; peptide modifications: H3R2me2s H3K9me3, binder concentration: 10 nM): 0.0377 ± 0.0039 | peptide microarray binding signal ([2]; peptide modifications: H3R2me2s H3K9me3, binder concentration: 100 nM): 0.0559 ± 0.0018 | peptide microarray binding signal [3, 15]: 0.211 ± 0.015 | peptide microarray binding signal [3, 16]: 0.14 ± 0.0028 | peptide microarray binding signal [4, 15]: 0.81 ± 0.03 | peptide microarray binding signal [4, 16]: 0.561 ± 0.017

ARTKQTARKSTGG [H3 1-13 A R T K Q T A Rme K S T G G]
peptide microarray binding signal ([1]; peptide modifications: H3R8me1, binder concentration: 50 nM): 0.00875 ± 0.0009 | peptide microarray binding signal ([1]; peptide modifications: H3R8me1, binder concentration: 500 nM): 0.0184 ± 0.00056 | peptide microarray binding signal ([2]; peptide modifications: H3R8me1, binder concentration: 10 nM): 0.005013 ± 5e-05 | peptide microarray binding signal ([2]; peptide modifications: H3R8me1, binder concentration: 100 nM): 0.0155 ± 0.0047 | peptide microarray binding signal [3, 17]: 0.000717 ± 4.6e-05 | peptide microarray binding signal [3, 18]: 0.000685 ± 2.6e-05 | peptide microarray binding signal [4, 17]: 0.00071 ± 4.4e-05 | peptide microarray binding signal [4, 18]: 0.000519 ± 5.6e-06

ARTKQTARKSTGG [H3 1-13 A R T K Q T A Rme Kac S T G G]
peptide microarray binding signal ([1]; peptide modifications: H3R8me1 H3K9ac, binder concentration: 50 nM): 0.00721 ± 8e-05 | peptide microarray binding signal ([1]; peptide modifications: H3R8me1 H3K9ac, binder concentration: 500 nM): 0.0187 ± 0.0017 | peptide microarray binding signal ([2]; peptide modifications: H3R8me1 H3K9ac, binder concentration: 10 nM): 0.0141 ± 0.00051 | peptide microarray binding signal ([2]; peptide modifications: H3R8me1 H3K9ac, binder concentration: 100 nM): 0.0352 ± 0.0065 | peptide microarray binding signal [3, 19]: 0.00179 ± 0.00022 | peptide microarray binding signal [3, 20]: 0.000628 ± 6.7e-06 | peptide microarray binding signal [4, 19]: 0.00122 ± 4.2e-05 | peptide microarray binding signal [4, 20]: 0.000807 ± 1.5e-05

ARTKQTARKSTGG [H3 1-13 A Rme2s T K Q T A R Kac S T G G]
peptide microarray binding signal ([1]; peptide modifications: H3R2me2s H3K9ac, binder concentration: 50 nM): 0.0127 ± 0.00045 | peptide microarray binding signal ([1]; peptide modifications: H3R2me2s H3K9ac, binder concentration: 500 nM): 0.0427 ± 0.0013 | peptide microarray binding signal ([2]; peptide modifications: H3R2me2s H3K9ac, binder concentration: 10 nM): 0.0451 ± 0.0015 | peptide microarray binding signal ([2]; peptide modifications: H3R2me2s H3K9ac, binder concentration: 100 nM): 0.0681 ± 0.0061 | peptide microarray binding signal [3, 21]: 0.0383 ± 0.0035 | peptide microarray binding signal [3, 22]: 0.0308 ± 0.0052 | peptide microarray binding signal [4, 21]: 0.0163 ± 0.0031 | peptide microarray binding signal [4, 22]: 0.00836 ± 0.00038

ARTKQTARKSTGG [H3 1-13 A R T K Q T A Rcit Kme3 S T G G]
peptide microarray binding signal ([1]; peptide modifications: H3R8cit H3K9me3, binder concentration: 50 nM): 0.325 ± 0.047 | peptide microarray binding signal ([1]; peptide modifications: H3R8cit H3K9me3, binder concentration: 500 nM): 0.387 ± 0.024 | peptide microarray binding signal ([2]; peptide modifications: H3R8cit H3K9me3, binder concentration: 10 nM): 0.0423 ± 0.0029 | peptide microarray binding signal ([2]; peptide modifications: H3R8cit H3K9me3, binder concentration: 100 nM): 0.055 ± 0.0029 | peptide microarray binding signal [3, 23]: 0.0234 ± 0.008 | peptide microarray binding signal [3, 24]: 0.0152 ± 0.0012 | peptide microarray binding signal [4, 23]: 0.331 ± 0.019 | peptide microarray binding signal [4, 24]: 0.296 ± 0.055
